Measurements: PMC7819943, “Rice protein-binding microarrays: a tool to detect cis-acting elements near promoter regions in rice”
The full ranking holds about 35,000 sequences; the median of “fluorescence intensity (a.u.)” is about 10,000, and the highest 2% start at about 52,000. The list comes from a sample in which the highest values are over-represented; it also holds similar and randomly drawn sequences.

Each sequence was assayed against T1, OsWOX13 (Oryza sativa, UniProt Q5QMM3 1-267) (assay: protein-binding microarray (RPBM); PBS, 2% BSA, 51.3 ng/ul salmon testes DNA, 50 uM zinc acetate, 200 nM TF, 25 C, 1 h; high values mean tight binding). Conditions: protein: recombinant; tags: N-terminal polyhistidine and DsRed monomer fusion (pET32a); label: CyDye5-dUTP incorporated in the synthesized complementary strand; 3' TTTTT single-stranded linker to array surface; dsDNA, one strand shown.
T1 sequence: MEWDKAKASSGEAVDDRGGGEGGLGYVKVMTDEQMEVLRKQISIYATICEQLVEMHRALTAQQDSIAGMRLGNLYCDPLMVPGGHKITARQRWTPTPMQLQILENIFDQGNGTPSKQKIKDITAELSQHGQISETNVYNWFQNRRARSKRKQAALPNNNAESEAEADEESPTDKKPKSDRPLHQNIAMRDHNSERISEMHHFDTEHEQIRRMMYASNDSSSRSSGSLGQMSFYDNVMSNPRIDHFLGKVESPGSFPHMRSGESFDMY
In short: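 Ni–NTA purification followed expression in E. coli BL21-CodonPlus of transcription factors fused N-terminally to a polyhistidine tag and DsRed. At 200 nM in PBS with 2% BSA, salmon testes DNA and 50 µM zinc acetate, the protein was incubated for 1 h at 25 °C with a custom Agilent array that had been primer-extended with Cy5-dUTP and blocked with 2% BSA. After washing, the array was read on an Axon 4000B scanner. The binding signal is per-feature fluorescence intensity in arbitrary units.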

Sequence	binding signal
AATTAATTTAGCCCCTAATTAATTAGCAGCCAATCAACGGCGGAGTCACCTAGTGCAG	54000 fluorescence intensity (a.u.)
TATATTTATTATTTGCAGTTAATTATGTTACAAATAATAACGGAGTCACCTAGTGCAG	4460 fluorescence intensity (a.u.)
TGGAATGATGTTGGGATTGATGGATGGATGTATGTTTTGTCGGAGTCACCTAGTGCAG	15300 fluorescence intensity (a.u.)
ATTAACGACTTTTAATTTGAAACGGATTGAGTAGCTAGTTCGGAGTCACCTAGTGCAG	16100 fluorescence intensity (a.u.)
ATTTGCTAATGACGGATTAATTAGATTTAATAAATTCATCCGGAGTCACCTAGTGCAG	39700 fluorescence intensity (a.u.)
AATTCTGTGATTAGCGGGTGCTTTTCGAATGGATGGCATGCGGAGTCACCTAGTGCAG	29200 fluorescence intensity (a.u.)
GAATATTAAACTTCCAAAACAGGTCCAAAGCTATGTTCTTCGGAGTCACCTAGTGCAG	57500 fluorescence intensity (a.u.)
TATTAAGTCTAATTAATCCATGATTAGCCTATGTGATGCTCGGAGTCACCTAGTGCAG	15300 fluorescence intensity (a.u.)
GTTGATTTAATTATGGTTAACCTCTCACAGTAATCCGGGTCGGAGTCACCTAGTGCAG	64800 fluorescence intensity (a.u.)
CTAATCCCAGATTGCTAGTGATTAGCACGTAGATACATAGCGGAGTCACCTAGTGCAG	21700 fluorescence intensity (a.u.)
TTAAAATTGATTTTAGGGGATTTTCATCTGAGCTTATGTTCGGAGTCACCTAGTGCAG	55800 fluorescence intensity (a.u.)
CAATATTCTTTGACAGCTTCGATTGACATCTCACCTTATGCGGAGTCACCTAGTGCAG	9220 fluorescence intensity (a.u.)
CTCCCAATATAATTATTTTCTATTTTCACAAACTCAGATACGGAGTCACCTAGTGCAG	5940 fluorescence intensity (a.u.)
ATAATTGGTAAAGATGGATTCAAAATATTATTAATAATTGCGGAGTCACCTAGTGCAG	26200 fluorescence intensity (a.u.)
AAAATTATGGATTGGATGATTAATCACTGATAGGTAGTACCGGAGTCACCTAGTGCAG	56900 fluorescence intensity (a.u.)
TCTTAATTTCTATCAATAATTTAATTTAGCATATAATAACCGGAGTCACCTAGTGCAG	31300 fluorescence intensity (a.u.)
TTAGATTGGTTATAGATGAATTGGAGCTAGTAGTGGGTTGCGGAGTCACCTAGTGCAG	56200 fluorescence intensity (a.u.)
ATCATAATGTGTATGCATGATTAGAGGGCGCAAATTTGTACGGAGTCACCTAGTGCAG	14600 fluorescence intensity (a.u.)
GCCTGATTATCCATTGTTCATCCTGCCATATTGATTTCAGCGGAGTCACCTAGTGCAG	30300 fluorescence intensity (a.u.)
AGACAATTCAATAATTAATCTACACTTTCCTTCCGCACCTCGGAGTCACCTAGTGCAG	5880 fluorescence intensity (a.u.)
CAATAAATTTGAATAGCAATTGGTATATGTCATATCTGGTCGGAGTCACCTAGTGCAG	14900 fluorescence intensity (a.u.)
TTTTAGATTGGGTTATTTATAAGGCTAAGTTTTAATTTAACGGAGTCACCTAGTGCAG	4150 fluorescence intensity (a.u.)
TAATAATAATAATAATGCAAATTACCAAAATATAAGCCCACGGAGTCACCTAGTGCAG	6280 fluorescence intensity (a.u.)
TAATTTTCTGAGTGATCAAATAATTGACCATAATTTTCCACGGAGTCACCTAGTGCAG	8420 fluorescence intensity (a.u.)
GTTCGTTCGTTCGTTGATTGATTGTGTTGAATTAATTGAGCGGAGTCACCTAGTGCAG	27600 fluorescence intensity (a.u.)
CATCCAAATTGGCAAAGGCCGCCTCTTTCTTTAATTAACCCGGAGTCACCTAGTGCAG	14100 fluorescence intensity (a.u.)
TGTAATTATAATTTATTTTGTGATGAGTTGTTTTATCACTCGGAGTCACCTAGTGCAG	55800 fluorescence intensity (a.u.)

Sequence	binding signal
GCTAATTTATACAATAGTTGCTTACTATAGAATTAATGCACGGAGTCACCTAGTGCAG	27200 fluorescence intensity (a.u.)
CTGGATTGGTGATTGATTATCCGAGCAAGCAAAGACGATGCGGAGTCACCTAGTGCAG	63800 fluorescence intensity (a.u.)
ACGGAATGAACACTAATTTACTTAATACATAGAACCACGGCGGAGTCACCTAGTGCAG	19400 fluorescence intensity (a.u.)
GTCTCGTAATTTTCTGTTGAACTATGTAATTGATTTCTTTCGGAGTCACCTAGTGCAG	10500 fluorescence intensity (a.u.)
AATTGCGTGATTGTGCTAATCAAAATGCAGAATTGGATATCGGAGTCACCTAGTGCAG	23000 fluorescence intensity (a.u.)
GGCAGCAAGACCAATTTTAATTGAAGACCACGGAAGGAGCCGGAGTCACCTAGTGCAG	3450 fluorescence intensity (a.u.)
GTGATTAATTAATTATTAATTAATCGCTAATCAGGATAATCGGAGTCACCTAGTGCAG	65500 fluorescence intensity (a.u.)
GTTTTAAATTAATATATCTCGCGGAATATTAGAGCAAACGCGGAGTCACCTAGTGCAG	12600 fluorescence intensity (a.u.)
ATTTACCGCAACTGTAATTGAGATGGTTTTGAGATTTCATCGGAGTCACCTAGTGCAG	6850 fluorescence intensity (a.u.)
CCGGGGATTGATTTGCCGAGTGTATTATTGATCGTATGATCGGAGTCACCTAGTGCAG	53500 fluorescence intensity (a.u.)
AAATAACTGGTGGATATTTGTACGCTGCCCCTGAGGAACTCGGAGTCACCTAGTGCAG	3900 fluorescence intensity (a.u.)
GTACAGTGTACTTGATTGAGTTGACAGTCATACTCTACTACGGAGTCACCTAGTGCAG	18500 fluorescence intensity (a.u.)
CAAATATATTATAAAATTGCATTTAATAAAACTTATTTGGCGGAGTCACCTAGTGCAG	3450 fluorescence intensity (a.u.)
ATTATTGACAAAAGCATCTCGATATCTTATGGATTAATATCGGAGTCACCTAGTGCAG	4720 fluorescence intensity (a.u.)
AGGTGATCATGCAAGGTAGTCAACAGTGTACTGCTAGTTACGGAGTCACCTAGTGCAG	53800 fluorescence intensity (a.u.)
CATAATTAAAATACTTAAAATATGTGCTCGTAATTATTTACGGAGTCACCTAGTGCAG	6000 fluorescence intensity (a.u.)
TCTCTATAATTAAACATTCCAATTTCGAAAATGTTGTTAGCGGAGTCACCTAGTGCAG	8580 fluorescence intensity (a.u.)
TTTGATTTGATTCGTGTGCTCCCCGCCGCCTTCGATCCCTCGGAGTCACCTAGTGCAG	43600 fluorescence intensity (a.u.)
GTCCCAATGATTGCCAGCCCCGGTGGACGGGTGTAGAAGCCGGAGTCACCTAGTGCAG	38100 fluorescence intensity (a.u.)
ACACCAATTGAACATTTGGATGTAAACATTAGGGATGCTGCGGAGTCACCTAGTGCAG	3400 fluorescence intensity (a.u.)
CAACAGGATTGGAAGTGATCAGAGACAGGCAATGAAATCCCGGAGTCACCTAGTGCAG	8460 fluorescence intensity (a.u.)
TCTGATTGCTGTTAGTTGTTGATGAGATGGAGATGGAGATCGGAGTCACCTAGTGCAG	39900 fluorescence intensity (a.u.)
CACTTCTGTACTTGGCGTGATTGGGCCGCGGACCGGTAGACGGAGTCACCTAGTGCAG	3750 fluorescence intensity (a.u.)
ATTAAATTTGAAAATTTATTAAATTGTGCTGATAAGTCAACGGAGTCACCTAGTGCAG	14500 fluorescence intensity (a.u.)
GTATGATTATCTTTCTTCGAGTAATTAACACGAAACGATGCGGAGTCACCTAGTGCAG	40700 fluorescence intensity (a.u.)
GTTGTACCACTGATTGGACTGCCTGCTTACCGATAATTAACGGAGTCACCTAGTGCAG	24500 fluorescence intensity (a.u.)
AAACTTGATGGAATTCTTTAAATGTTCGATTGCTGGAGAGCGGAGTCACCTAGTGCAG	16700 fluorescence intensity (a.u.)
